High-throughput results deposited in PubChem BioAssay by The Scripps Research Institute Molecular Screening Center.
Only some compounds are listed: those with a hit (about 3.5% of all), similar ones and a draw of the others.
FBW7 activator = FBW7 E3 ligase activators, primary screen, biochemical, AlphaScreen, human. F-box/WD repeat-containing protein 7 (Homo sapiens), Q969H0. AlphaScreen FBW7–phospho-cyclin E peptide binding, activator screen. normalized activity (activation), % at 26.1 µM. hit rate 0.13% among 650,000; in the data active = normalized activity above about 1.9%;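 note: purified mutant Fbw7 with reduced substrate affinity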
TEAD-YAP block = TEAD-YAP interaction inhibition, primary screen, TEAD-YAP interaction inhibitor project, luminescence, HEK-TIYL cells. TEAD-Gal4/YAP UAS-luciferase luminescence. hit rate 1.4% among 640,000. inhibition, % at 9.12 µM; in the data active = inhibition above about 32%;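 note: 0% = median of test compound wells and 100% = reference inhibitor wells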
MITF inh = MITF inhibitors, primary screen, biochemical, AlphaScreen, human; Microphthalmia-associated transcription factor (Homo sapiens), O75030; AlphaScreen MITF homodimerization, bead proximity signal; inhibition, % at 2.6 µM; hit rate 0.91% among 650,000; in the data active = inhibition above about 50%;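 note: 0% = vehicle wells with protein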
Target sequence (O75030 whole entry, looked up): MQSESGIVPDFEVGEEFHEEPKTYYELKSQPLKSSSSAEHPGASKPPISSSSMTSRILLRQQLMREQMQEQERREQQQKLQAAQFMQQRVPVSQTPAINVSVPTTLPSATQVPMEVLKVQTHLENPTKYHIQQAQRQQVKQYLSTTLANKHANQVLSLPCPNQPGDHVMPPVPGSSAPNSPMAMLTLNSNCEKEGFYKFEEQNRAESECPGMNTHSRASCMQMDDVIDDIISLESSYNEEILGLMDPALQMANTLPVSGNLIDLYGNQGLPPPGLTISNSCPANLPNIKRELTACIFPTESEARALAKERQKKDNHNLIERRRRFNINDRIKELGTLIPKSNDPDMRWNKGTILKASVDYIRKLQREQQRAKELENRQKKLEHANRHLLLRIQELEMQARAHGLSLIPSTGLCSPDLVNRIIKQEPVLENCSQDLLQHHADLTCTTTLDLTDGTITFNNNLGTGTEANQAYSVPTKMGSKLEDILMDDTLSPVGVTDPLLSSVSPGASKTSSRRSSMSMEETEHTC
GPR151 ag = activators of human GPR151, primary screen, cell-based, PathHunter beta-arrestin, luminescence; G-protein coupled receptor 151 (Homo sapiens), Q8TDV0; PathHunter beta-arrestin GPR151 cells; activation, % at 11.2 µM; hit rate 1% among 650,000; in the data active = activation above about 4.9%;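 note: 0% = median of compound wells and 100% = cells with positive control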
An asterisk follows results filed as active.

SMILES | FBW7 activator | TEAD-YAP block | MITF inh | GPR151 ag
COc1ccc(-c2nc(C)c(CCNC(=O)c3cccc(OC)c3)s2)cc1 | 0 | -14 | 1 | 1
CC(C)Oc1ccc(Br)cc1/C=C(\C#N)c1nn(-c2ccccc2)c(N)c1C#N | 0 | -5 | 7 | 0
CC(C)c1ccc(-c2csc(NC(=O)c3ccnn3C)n2)cc1 | 0 | 57* | -22 | 2
Cc1cccc(C)c1NC(=O)CSc1ncn[nH]1 | 0 | -9 | -17 | 2
CN(Cc1cccs1)S(=O)(=O)c1ccc(Cl)c([N+](=O)[O-])c1 | 0 | -2 | 9 | 1
O=C(COc1ccccc1)Nc1ccc2oc(-c3cccnc3)nc2c1 | 0 | -18 | 3 | -1
O=C(c1cccc(N2CCCC2=O)c1)N1CCN(c2cccc(Cl)c2)CC1 | 0 | 44* | 1 | 0
Cn1c(-c2ccccc2)c(C(C[N+](=O)[O-])c2ccco2)c2ccccc21 (stereo not given) | 0 | 54* | 11 | 1
CCCN(CCO)Cc1cc(Br)c(O)c(OC)c1 | 0 | 7 | -9 | 0
COc1ccc(/C=C2\Oc3c(ccc(OC(C)=O)c3C)C2=O)cc1OC | 0 | 4 | -1 | 1
CCCCCC(=O)NNC(=O)c1cccc(C)c1 | 0 | 2 | -44 | 2
COc1ccc(S(=O)(=O)N(C)CCO)cc1N(C)S(=O)(=O)c1ccc(C)cc1 | 0 | 5 | 12 | -2
COC(=O)CCC(=O)Nc1sc(C)c(C)c1C(N)=O | 0 | -5 | 2 | 1
COc1ccc(N2CCN(CCCNC(=O)c3ccc4c(c3)NC(=O)c3ccccc3N4)CC2)cc1 | 0 | 4 | 0 | 0
O=C(N/N=C/c1c(O)ccc2ccccc12)c1ccc(=O)[nH]n1 | -1 | 86* | 68* | 0
O=C(N/N=C/c1cccc(Br)c1)C(=O)Nc1cccc(C(=O)O)c1 | 0 | 0 | 2 | 0
COc1cc(C2C(C#N)=C(N)N(N(C)C)C3=C2C(=O)CC(c2ccccc2)C3)cc(OC)c1OC (stereo not given) | 0 | 57* | -2 | 0
COc1ccc(C)cc1N(CC(=O)Nc1ccccc1F)S(C)(=O)=O | 0 | 8 | 2 | -1
Cc1cccc(C(=O)Oc2ccc(C)c(C)c2)c1 | 0 | 2 | -22 | 1
N#C/C(=N/Nc1cccc(C(F)(F)F)c1)C(N)=S | 0 | 47* | -2 | 0
CC(C)n1cnc2c(NC3CCN(Cc4ccccc4)CC3)nc(-c3ccc(C(N)=O)cc3)nc21 | 0 | 92* | -8 | -2
COc1ccccc1N1CCN(Cc2cc(COCc3ccccc3)c3cccnc3c2O)CC1 | -1 | 74* | 49 | 0
O=C(Nc1ccc(N2CCOCC2)cc1)c1c(C(F)(F)F)nc2ccccn12 | 0 | 6 | 8 | 1
NC(=O)c1sc2nc3cc4c(cc3cc2c1N)OCO4 | 0 | 73* | -4 | -2
N#Cc1cc(-c2ccnc(Nc3ccc(-n4cnc(N5CCC(O)CC5)n4)cc3)n2)ccc1N1CCC(O)CC1 | 0 | 50* | -3 | 1
SMILES | FBW7 activator | TEAD-YAP block | MITF inh | GPR151 ag
NC(=O)c1c(Cl)nc(Cl)c([N+](=O)[O-])c1Cl | 0 | 98* | 5 | -1
COc1ccc2sc(NC(=O)COC(=O)CN3C(=O)CCC3=O)nc2c1 | 0 | -10 | -1 | -1
CN(C)c1ccc(/C=C(\C#N)c2ccccn2)cc1 | 0 | 91* | 13 | -10
COc1cc(NC(=O)c2ccc(-c3c(C)nn(C)c3C)s2)cc(OC)c1OC | 0 | 51* | 12 | -1
O=C(CSc1ncnc2sc3c(c12)CCC3)NCc1ccc2c(c1)OCO2 | 0 | 2 | 15 | 1
COc1cc(OC)cc(C(=O)N/N=C(\C)CC(=O)Nc2ccccn2)c1 | 0 | 56* | -2 | 0
CCc1ccc(C2C(C#N)=C(SCC(N)=O)NC(C)=C2C(C)=O)cc1 (stereo not given) | 0 | 4 | -10 | 1
Cc1ccc2c(c1)c(-c1ccccc1)c(-c1ccccc1)n2CC(O)CNCCc1ccccc1 (stereo not given) | -1 | -15 | 21 | 3
COc1cc2cc3c(N)c(C(=O)N4CC(=O)Nc5ccccc54)sc3nc2cc1OC | 0 | 12 | -1 | 1
CCCc1cc(C(=O)Nc2cccc(O)c2)no1 | 1 | 74* | 7 | -5
COCCn1nnnc1C(c1ccncc1)N1CCN(c2ccc(F)cc2)CC1 (stereo not given) | 0 | 4 | 7 | 0
COc1ccc(OC)c(NC(=O)CSc2nnnn2-c2ccc(C(C)=O)cc2)c1 | 1 | -5 | 1 | 0
O=C1NC(=O)N(Cc2ccco2)C(=O)/C1=C\c1ccc2c(c1)OCO2 | 0 | -12 | 72* | 1
Cc1nc2sc(C(c3ccc(C(C)C)cc3)N3CCN(C)CC3)c(O)n2n1 (stereo not given) | 0 | 0 | -6 | -1
O=C(CSc1nncn1-c1ccccc1)Nc1nc2c(F)c(F)c(F)cc2s1 | 3.9* | -7 | 10 | -1
CCOC(=O)c1c(Cl)nc(Cl)c(Cl)c1Nc1ccc(OC(F)(F)F)cc1 | 0 | 51* | -13 | -1
COCCn1c(Cc2ccccc2)nnc1SCC(=O)NC(C)(C)C | 0 | 59* | -13 | 0
NC(=O)c1c(NC(=O)c2cc3ccccc3o2)sc2c1CCCCC2 | 0 | 42* | -4 | 0
CC1=C(C(=O)OCc2ccc3c(c2)OCO3)C(c2ccc(F)cc2)NC(=O)N1 (stereo not given) | 0 | 61* | 12 | 1
COC(=O)Cc1c(C)c2c(OCC(=O)c3cccc([N+](=O)[O-])c3)cc(C)cc2oc1=O | 0 | -11 | -3 | 3
COc1cc(/C=C(/C#N)C(=O)Nc2ccc(O)cc2)cc(Br)c1O | 0 | 43* | 0 | 2
Cc1nc2ccc(C(=O)N/N=C/c3cc([N+](=O)[O-])ccc3O)cc2[nH]1 | 1.9* | -20 | 92* | 1
O=C(NC1CCCCCC1)c1ccc(Cl)cc1Cl | 0 | 33* | 10 | -1
COc1ccc(CN2CCOCC2)cc1OC | 0 | -7 | 11 | 0
O=C(NNC(=O)c1nn(-c2ccc(Cl)cc2)cc1O)c1ccc2ccccc2n1 | -1 | 65* | 69* | -2
COc1ccc(-c2nnc3n2N=C(c2ccc(F)cc2)CS3)cc1 | 1 | 14 | 15 | -1
CCN(c1ccccc1)c1ncnc(N)c1[N+](=O)[O-] | 0 | 52* | -5 | 2
COCCNc1ccc2ncc(-c3cccc(NS(C)(=O)=O)c3)n2n1 | 0 | 42* | -18 | 1
O=C(CCC1CCCC1)N1CCN(C(=O)c2cccc(F)c2)CC1 | 0 | -10 | -12 | -1
CC1=C(C(=O)N(C)C)C(c2c(F)cccc2F)NC(=O)N1 (stereo not given) | 0 | -2 | -5 | 1
